Assay results from ChEMBL document CHEMBL3988442, “University of Dundee, Small-Polar-MMV Screening Library” (2021).
The whole screen tested about 48,000 compounds, of which about 13,000 (27%) showed an effect of 50% or more. The list shows a part of the results.

Each molecule was assayed on Wolbachia pipientis (assay: Anti-Wolbachia Cell-Based Screen). Conditions: 5 µM.
Format: functional
Parameters: scale not given: in the data most compounds retested in dose-response had high values

| SMILES | Percent Effect [%] |
| --- | --- |
| CCCc1cc(NC2CCc3ncnn3C2)n2ncnc2n1 (configuration not stated) | -15.24 |
| Cc1nnsc1CN(C)Cc1ccc(C(=O)Nc2sccc2C#N)cc1 | -8.441 |
| Cc1nsc(NCc2ccc(CS(=O)(=O)NC(C)C)cc2)n1 | -12.57 |
| CC(C)Cc1noc(COc2ccc(N(C)C(N)=O)cc2)n1 | -17.39 |
| Nc1ncccc1CN1C[C@@H](C(=O)O)[C@H](c2cccc(F)c2)C1 | -4.464 |
| CC(c1ccco1)N(C)Cc1nc2c(cnn2C)c(=O)[nH]1 (configuration not stated) | 2.011 |
| Cc1nsc(NC(=O)NC2(CN3CCOCC3)CCCC2)n1 | -3.665 |
| O=C(NCc1ccco1)[C@H]1C[C@@H]2CCN(c3ccncn3)C[C@@H]2O1.O=C(O)C(F)(F)F | 48.28 |
| O=C1NC2(CCN(C(=O)Cc3ccsc3)CC2)CC1c1ccncc1 (configuration not stated) | -1.55 |
| CCc1nnc2n1CCN(CC(O)CN1CCC(C)CC1)C2 (configuration not stated) | -4.838 |
| Cc1ccc(C(=O)NCCCN2CCOCC2)c(Cl)c1 | -7.154 |
| CC(O)CN(CC(=O)NC(=O)NC1CC1)c1ccccc1 (configuration not stated) | 10.44 |
| O=C1CCCCN1c1cccc(CNC2CCCC2)c1 | 0.3467 |
| CC1(Cc2ccc(Cl)cc2)Cc2cc(CCC(=O)O)ccc2O1 (configuration not stated) | 128.5 |
| CS(=O)(=O)N[C@@H]1COC[C@@H]2CN(Cc3ccco3)C[C@@H]21 | 121.7 |
| CCOCC1CC2(CCN(C(=O)c3ccccn3)CC2)CO1.O=C(O)C(F)(F)F (configuration not stated) | -17.18 |
| O=C(c1cc[nH]n1)N1CCC(Nc2cccnn2)CC1 | 4.355 |
| CN(C)CCO[C@H]1C[C@@H](O)C12CCN(c1ncccc1Cl)CC2 | -1.379 |
| CC(=O)N(Cc1noc(C2CC2)n1)C1CCN(Cc2nccn2C)C1 (configuration not stated) | 3.362 |
| CCOc1ccc(CN2CCCC(c3nn(C)c(=O)n3CC)C2)cn1 (configuration not stated) | 24.07 |
| c1cc(-c2ccc3c(c2)C2(CCNCC2)CC3)ccn1 | -17.91 |
| Cn1c(N)nnc1SCc1cc(Br)ccc1Cl | -1.725 |
| Cl.Cn1nc(C2CCCN(Cc3cc(F)cc(F)c3)C2)c2nccnc21 (configuration not stated) | 114.5 |
| CCn1cnnc1Cn1cccc(C(F)(F)F)c1=O | -0.03218 |
| CCOCCn1c(=O)[nH]c2cc(C(=O)N(C)Cc3ccno3)ccc21 | 10.95 |

| SMILES | Percent Effect [%] |
| --- | --- |
| CCN1CC[C@@]2(C(=O)N(C)C)CCN(S(=O)(=O)c3ccccc3)CC[C@@H]12.O=C(O)C(F)(F)F | 1.516 |
| CNc1nc(N2CCN(C3CCCCC3)C(CCO)C2)nc2c1CCC2 (configuration not stated) | 13.4 |
| COc1ccc(C(=O)NCCCC2(C3OCCO3)CCOCC2)cc1 | 0.9631 |
| NC(=O)N1CCCN(CCc2nc(-c3cccc(Cl)c3)no2)CC1 | 5.099 |
| COc1nccc(N2CCN(Cc3ccc(C)cc3)C(=O)C2)c1C#N | 5.242 |
| CCN1CC2(CC1=O)CN(C(C)=O)CCN(C(=O)NC(C)C)C2 (configuration not stated) | 101.7 |
| Cn1cccc(NC(=O)N2CCC(CSc3ccccc3)C2)c1=O (configuration not stated) | -5.186 |
| CCn1c(C2CCN(C(=O)c3ccc4sc(C)nc4c3)CC2)n[nH]c1=O | -3.012 |
| CCOCC1CN(C(=O)c2ccnnc2)Cc2cnn(C)c21 (configuration not stated) | 100.5 |
| Cc1noc(COCC(=O)N2CCCCC2c2nccs2)n1 (configuration not stated) | -17.81 |
| NC(=O)c1cnc(NC2CCN(c3ccccc3)CC2)c(Cl)c1 | -3.801 |
| COCCN(C/C=C/c1ccccc1)Cc1nccs1 | -13.78 |
| N#Cc1cccc(S(=O)(=O)NC(=O)COc2ccc3c(c2)CCC3)c1 | -8.201 |
| CCN(CC)C(=O)c1cc(C2(C)CCN(C(C)=O)CC2)nc(C)n1 | 112.9 |
| COc1ccc2c(c1)CC(C1CCOCC1)N(C(=O)c1cnccn1)C2 (configuration not stated) | 143.6 |
| Cc1noc(CCCC(=O)NC(C)c2cn(-c3ccccc3)nn2)n1 (configuration not stated) | -6.671 |
| COc1cccc(COC(C)C(=O)NCc2nnc3n2CCC3)c1 (configuration not stated) | 0.6682 |
| Cc1nc(CN2CCCN(C(=O)c3c(C)oc(C)c3C)CC2)cs1 | 108.1 |
| c1ccc(OCC2CC3(CCN(Cc4ccncc4)CC3)CO2)nc1 (configuration not stated) | 4.031 |
| Cc1nccn1C1CCCN(C(=O)c2ccc(N(C)C)nc2)C1 (configuration not stated) | -2.779 |
| CC(C)n1ccnc1C1CCN(C(=O)c2cc[nH]n2)CC1 | 7.968 |
| CCN1CCN(C(=O)Cn2nc(C(F)(F)F)c(Br)c2C2CC2)CC1 | 81.51 |
| Cc1ccc(C(CNCc2cnn(C(C)C)c2)N2CCOCC2)s1 (configuration not stated) | 14.4 |
| COC(=O)C(C)(C)NC(=O)c1cc2sc(N(C)C)nc2s1 | -3.943 |
| O=C1CC2(CCN(C(=O)C3CCCCC3)C2)Nc2ccccc2N1 (configuration not stated) | 102.3 |

| SMILES | Percent Effect [%] |
| --- | --- |
| Cc1cc2nc(CO[C@H]3CN(C4CCN(C)CC4)C[C@H]3F)[nH]c2cc1C | -19.54 |
| Cc1ccc(-c2[nH][nH]c(=O)c2CCN)cc1 | 116.2 |
| Cc1ccc(C(=O)NC2CCCN(S(C)(=O)=O)C2)c(=O)[nH]1 (configuration not stated) | 107.3 |
| COc1ncc(C(=O)N2CCC3(CC2)C(=O)Nc2ccccc23)cn1 | -4.36 |
| Cn1ccnc1CN1CCCN(C(=O)c2cccc(CC#N)c2)CC1 | 107.2 |
| CC(=O)N1C[C@H]2CN(CC3CC3)C(=O)[C@H]2C1 | -8.606 |
| COC(=O)c1ccc(C(=O)NCC2(O)CCOCC2)cc1 | 130.4 |
| Cc1ncsc1CCCNC(=O)C1CC2(CCNCC2)CN1C (configuration not stated) | 23.09 |
| CCn1cc(CN2CCCn3nc(CCC(=O)NCCO)cc3C2)cn1 | -3.785 |
| CN(C)CC1CSCCCN1C(=O)c1ccc(-n2cccc2)cc1 (configuration not stated) | 106.7 |
| CN(Cc1ccco1)C[C@H]1OC[C@@H]2CCN(Cc3cccs3)C[C@@H]21.O=C(O)C(F)(F)F.O=C(O)C(F)(F)F | -12.79 |
| CCOc1ccc(Cl)c(C(=O)N2CCN(c3ccncc3)CC2)n1 | 119.1 |
| O=C(N[C@@H]1CN(Cc2ccc3[nH]ccc3c2)C[C@H]1O)c1cscn1 | 101.2 |
| CCN(CC)CCNC(=O)CCc1c(C)nn(-c2ccccc2Cl)c1C | 121.6 |
| CN1C[C@H]2CCN(C(=O)NC3CCCC3)CC[C@H]2S1(=O)=O | 24.31 |
| Cc1nccc([C@@H]2C[C@@H]3CCN(S(=O)(=O)C4CC4)C[C@H]3O2)n1 | 103.3 |
| CN(C)c1ncc(CNC2CC(=O)N(CCc3cccc(Cl)c3)C2)s1 (configuration not stated) | 116.6 |
| CC1CCN(CCNC(=O)C2CCN(C(=O)C(C)(C)C)CC2)CC1 | 2.038 |
| O=C1CC[C@@H](C(=O)N2CCC(Cn3cc(C4CCCCC4)nn3)CC2)N1 | -19.31 |
| O=C(CCN1CCN(c2ccc3nncn3n2)CC1)NC1CCCC1 | 0.1018 |
| Cc1nnc([C@]23COC[C@H]2CN(Cc2cccs2)C3)o1.O=C(O)C(F)(F)F | 0.3646 |
| O=C(Cc1cccnc1)N1CCCC2(CCN(C3CCOCC3)C2)C1.O=C(O)C(F)(F)F.O=C(O)C(F)(F)F (configuration not stated) | 3.784 |
| O=C(NCCCNC(=O)c1cccc(O)c1)Nc1ccc(Cl)cc1 | 112 |
| N#CCCN(Cc1ccccn1)C(=O)Nc1cccnc1 | -3.639 |
| CC[C@H]1CN(C(=O)C2CC2)CC[C@H]1CC(=O)NCCN1CCOCC1 | 0.8633 |

| SMILES | Percent Effect [%] |
| --- | --- |
| CSCCC(C)NC(=O)N(C)Cc1cc(Cl)cn1C (configuration not stated) | -13.17 |
| CN(Cc1ccccn1)C1COC2(CCN(Cc3nccs3)CC2)C1 (configuration not stated) | -7.584 |
| NC(=O)N1CC[C@H](O)[C@@H]1Cc1ccccc1 | 106.8 |
| CCCN(CC(=O)OC)S(=O)(=O)c1cnc2c(c1)c(C)nn2C | 9.963 |
| Cn1ccnc1CN1CCC(CNS(=O)(=O)c2cccnc2)C1 (configuration not stated) | 2.394 |
| CN(C)C(CNC(=O)c1ncoc1-c1ccccc1)c1ccsc1 (configuration not stated) | -4.122 |
| CC(C(=O)N1CCCN(Cc2cnn(C(C)C)c2)CC1)n1ccnc1 (configuration not stated) | 86.84 |
| Cc1nc(C(C)(C)NC(=O)Nc2cccc(C#N)c2)no1 | -15.63 |
| Cn1nc(CN2CCC(c3ccncc3)CC2)c2c(Cl)cccc21 | -3.245 |
| Cc1ccc(CN2C(=O)CC[C@]23CC[C@@H](NC2CCOC2)CC3)cc1.O=C(O)C(F)(F)F (some centres not stated) | -29.75 |
| Cc1[nH]c(=O)[nH]c(=O)c1CN1CCCC(CCc2ccccc2F)C1 (configuration not stated) | 3.318 |
| COC(=O)c1sc(C(NC(=O)c2ccccc2)C2CC2)nc1C (configuration not stated) | -18.8 |
| Cc1cccc(CN2CCC(c3nccn3CC(N)=O)CC2)n1 | -14.31 |
| CN(C)CCn1nc(C2CCN(Cc3ccccc3)C2)c2cccnc21 (configuration not stated) | 91.7 |
| COc1ccc(OCC(=O)NC(C)c2ccccc2)c(C(=O)O)c1 (configuration not stated) | -7.994 |
| CCc1cc(C(C)Nc2nc(-c3cccnc3)nc3c2CNC3)on1 (configuration not stated) | -7.07 |
| Cc1cc(C)n(CC(C)NC(=O)c2cc(C(C)C)on2)n1 (configuration not stated) | -21.21 |
| CCN(Cc1ccncc1)Cc1c[nH]nc1-c1ccc(F)cc1 | -6.114 |
| COc1ccccc1N1CCN(C(=O)CCn2ccc(C)n2)CC1 | 112.7 |
| CC(C)NC(=O)N1CCN(CC2CC2)CC2(CC(=O)N(C)C2)C1.O=C(O)C(F)(F)F (configuration not stated) | 10.52 |
| Cc1ccsc1CN(Cc1cccnc1)C1CC(C)(C)NC(C)(C)C1.O=C(O)CC(O)(CC(=O)O)C(=O)O | 106.7 |
| CCC(CO)N(Cc1cccs1)C(=O)Cc1ccncc1 (configuration not stated) | -5.56 |
